In the library only some 10% were active in any assay of this set; here they are far more common.
BAZ2B block – qHTS Assay for Inhibitors of BAZ2B | Bromodomain adjacent to zinc finger domain protein 2B (Homo sapiens), Q9UIF8 | AlphaScreen BAZ2B-H3K14Ac peptide displacement | Potency, µM (top dose mostly 114 µM), without a hit: at the highest dose activity change, negative = inhibition, most hits filed as inhibitors | 4.4% of 360,000 active | AID 504333, 2011; also: % is scaled to controls: 0 for no effect and ±100 for the full control effect; nearly all actives have a fitted effect of over 60% in size
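BAZ2B 50 nM plus b-H3(5-23)K14Ac 50 nM, PBS pH 7.4/0.01% Tween-20, 30 min RT; compound added (max 110 uM), 30 min RT; streptavidin donor/Ni-chelate acceptor beads 10 ug/mL final, 20 min dark; AlphaScreen read.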
HP1b binding inh – HTS for Inhibitors of HP1-beta Chromodomain Interactions with Methylated Histone Tails. Chromobox protein homolog 1 (Homo sapiens), P83916. AlphaScreen HP1-beta / biotin-H3K9me3 peptide binding. Potency, µM (series often up to 114 µM), without a hit: at the highest dose activity change, negative = inhibition, usual class: inhibitors. 0.56% of 390,000 active. AID 540317, 2011; also: nearly all actives have a fitted effect of over 70% in size
Target sequence (P83916 whole entry, looked up): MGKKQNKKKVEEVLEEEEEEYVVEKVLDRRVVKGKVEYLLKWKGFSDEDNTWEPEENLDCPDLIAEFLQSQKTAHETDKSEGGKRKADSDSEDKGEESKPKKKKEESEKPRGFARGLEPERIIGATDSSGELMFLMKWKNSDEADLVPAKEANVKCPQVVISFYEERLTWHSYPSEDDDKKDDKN
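Compound inhibition of the preformed complex between 50 nM HP1-beta and 50 nM biotinylated H3K9me3 peptide was read by AlphaScreen. Buffer was PBS pH 7.4 with 0.01% Tween-20. Incubations ran 30 min at room temperature, with 10 ug/mL donor/acceptor beads.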
GLS inh – qHTS for Inhibitors of Glutaminase (GLS); GLS enzymatic activity, qHTS titration; 0.21% of 410,000 active; Potency, µM (top dose mostly 45.5 µM), for the others: at the top dose activity change, negative = inhibition, usual class: inhibitors; also: % is scaled to controls: 0 for no effect and ±100 for the full control effect
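Two-point fluorescence kinetic (t0, 30 min RT) for hKGA; glutamate detected via glutamate oxidase–HRP–Amplex Red. Substrate: 1 mM L-glutamine solution; buffer 45 mM KH2PO4, pH 8.2.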
JMJD2A Tudor inh – qHTS Assay for Inhibitors of JMJD2A-Tudor Domain; Lysine-specific demethylase 4A (Homo sapiens), O75164; AlphaScreen JMJD2A-Tudor / H3K4me3 peptide binding; 4.4% of 390,000 active; Potency, µM (doses to about 114 µM), inactives show top-dose activity change, negative = inhibition, usual class: inhibitors; also: % is scaled to controls: 0 for no effect and ±100 for the full control effect; nearly all actives have a fitted effect of over 50% in size
G9a block – qHTS Assay for Inhibitors of Histone Lysine Methyltransferase G9a | Histone-lysine N-methyltransferase EHMT2 (Homo sapiens), Q96KQ7 | G9a H3K9 monomethylation, AlphaScreen, 2 h | Potency, µM (series often up to 102 µM), inactives show at the highest dose activity, negative = inhibition, hits mostly inhibitors | 8.8% of 350,000 active | AID 504332, 2011; also: % is scaled to controls: 0 for no effect and ±100 for the full control effect; nearly all actives have a fitted effect of over 75% in size
Target sequence (Q96KQ7 913-1193 limits assumed): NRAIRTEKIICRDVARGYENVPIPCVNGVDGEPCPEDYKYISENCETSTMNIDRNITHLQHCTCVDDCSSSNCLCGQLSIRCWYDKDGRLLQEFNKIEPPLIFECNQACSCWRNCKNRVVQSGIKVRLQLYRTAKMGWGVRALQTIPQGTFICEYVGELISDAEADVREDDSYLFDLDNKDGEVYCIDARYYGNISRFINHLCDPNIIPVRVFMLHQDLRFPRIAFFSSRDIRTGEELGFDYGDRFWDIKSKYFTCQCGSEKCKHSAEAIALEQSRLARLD
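AlphaScreen detection with an anti-monomethyl H3K9 antibody quantified product after a 2 h room-temperature reaction containing 500 nM biotinylated H3K9 peptide, 20 µM SAM and 20 nM enzyme, which had been preincubated 15 min with compound.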
* = called active by the depositor; ? = inconclusive; . = no result given; ! = not confirmed by another sample; [ ] = another dose, or the depositor's remark. Calls follow the shape of the dose curve; as a rule, active = well fitted curve in the direction sought with a large enough effect; inconclusive = small, poorly fitted or top-dose-only effect, or another doubt; inactive = no such curve, though single readings can be large; an effect the other way counts as inactive or inconclusive. Potency is read from the fitted curve at half-maximal effect.

SMILES	BAZ2B block	HP1b binding inh	GLS inh	JMJD2A Tudor inh	G9a block
COc1ccc(C(=O)Cc2cc(OC)c(OC)cc2[N+](=O)[O-])c(OC)c1	10.0%	5.7%	11.2µM*	-5.8%	-1.9%[59 µM]
CNc1nc(N)c([N+](=O)[O-])c(Nc2cccc(F)c2)n1	-17.1%	17.1%	8.6%	-8.6%	?
O=C(CCC1CCCNC1)c1ccccc1 (stereo unspecified)	2.6%	.	.	.	50.1µM*
C(=C\c1ccccc1)/CSc1nnc(-c2ccccn2)n1Cc1ccco1	-35.3%	15.4%	-7.8%	?	15.8µM*
c1cncc(-c2cn(C[C@H]3CC[C@@H]([C@@H]4CC[C@H](Cn5cc(-c6cccnc6)nn5)O4)O3)nn2)c1	-5.0%	31.4%	-0.1%	-11.0%	-9.1%
CCN(CC)S(=O)(=O)c1cccc(C(=O)N/N=C/c2ccccn2)c1	56.2µM*	10.9%	-8.9%	?	?
COc1cccc(NC(=O)C(=O)NCC2CCCN2S(=O)(=O)c2cccs2)c1 (stereo unspecified)	.	.	-4.2%	.	.
Cc1oc2c(c1C(=O)c1ccc(Cl)cc1)C(=O)C(=O)c1ccccc1-2	?	2.7%	-4.8%	?	?
CCCCNc1c(-c2ccc(-c3ccc(C(C)=O)cc3)c(OC)c2)nc2cc(C)ccn12	.	-6.8%	29.5%	?	.
COc1ccc(O)c(C=Nc2cc(NC(C)=O)c(Cl)cc2Cl)c1	-2.7%	20.6%	20.6%	-25.0%	-7.0%[59 µM]
O=C(c1cc(-c2ccncc2)nc2ccccc12)N1CCN(c2ccccc2O)CC1	-31.9%	17.4%	6.0%	-34.8%	9.4%
COc1ccccc1N1CCN(CCNC(=O)Nc2cccc(C)c2C)CC1	-4.9%	-11.0%	-4.1%	?	?
CCOC(=O)[C@H]1[C@H]2COc3ccc(Br)cc3[C@@H]2N2C(=O)CN(Cc3ccco3)C(=O)[C@@]12C	50.1µM*	9.2%	-3.7%	?	6.8%[0.501 µM]
CCc1nc(N)c(C#N)c(-c2ccc(OC)c(OC)c2)c1C	5.0%	25.6%	11.1%	-10.8%	-4.8%[12.7 µM]
COc1ccc(CN2CCN(Cc3ccccc3F)CC2)c(OC)c1	20µM*	?	-2.2%	1.26µM*	50.1µM*
COC(=O)c1c(C)n(-c2ccccc2)c2ccc(O)cc12	-34.9%	-6.6%	12.0%	?	-3.2%[0.0925 µM]
Cc1cc2oc(=O)cc(CN3CCCCC3C)c2cc1C (stereo unspecified)	1.1%	-7.8%	-13.0%	-13.3%	50.1µM*
NNCCc1ccccc1	-17.4%	20.2%	17.5%	79.4µM*	18.9µM*!
CC(=O)C1=C(O)C(=O)N(c2ccc(Br)cc2)C1c1ccccc1[N+](=O)[O-] (stereo unspecified)	-3.8%	-11.8%	7.6%	-30.2%	39.8µM*
Cn1c(Cc2cccc3ccccc23)nnc1SCC(=O)N1CCN(c2ccccc2)CC1	?	-6.6%	41.2%	79.4µM*	?
CCN(CC)C(=O)c1ccc(Oc2ccc([N+](=O)[O-])cc2Cl)cc1	-31.5%	-15.2%	-1.2%	-30.2%	?
CCS(=O)(=O)c1ccc2oc(Nc3ccccc3Br)nc2c1	-2.6%	23.2%	-1.4%	-5.2%	24.8%
COc1ccc(N/C=C2\CCOC2=O)cc1	-0.8%	6.5%	2.2%	-24.4%	9.5%[59 µM]
Cn1c(CSCc2ccc(Cl)c(Cl)c2)n[nH]c1=S	-8.2%	-6.5%	77.1%	89.1µM*	?
COC(=O)c1cccc(-c2ccc(C(c3c(C)[nH][nH]c3=O)c3c(C)[nH][nH]c3=O)o2)c1	39.8µM*	?	?	56.2µM*	2.24µM*
SMILES	BAZ2B block	HP1b binding inh	GLS inh	JMJD2A Tudor inh	G9a block
Cc1cc(NC(=O)CSc2cn(C)c3ccccc23)no1	3.1%	29.6%	5.7%	-18.3%	25.1µM*
COc1ccc(O[C@H]2C=C[C@@H](c3ccccc3)O[C@@H]2COC(=O)CC/C(C)=N/O[C@@H](C)c2cn([C@H](CO)Cc3ccccc3)nn2)cc1	?	.	.	.	79.4µM*
Cc1ccc(-c2cc(C(=O)NCCCN3CCCC3)c3ccccc3n2)cc1C	?	0.3%[57 µM]	?	-15.9%	.
CCOC(=O)C1=C(Cc2ccc(F)cc2)C(=O)c2ccccc2C1=O	39.8µM*	?	9.7%	20µM*	8.91µM*
O=[N+]([O-])c1ccc(/C=N/Nc2ncc(-c3ccccc3)cn2)cc1	-19.4%	3.1%	-0.5%	-9.0%[11.4 µM]	-30.4%
Cc1nnc(NC(=O)c2nc(S(=O)(=O)Cc3ccccc3)ncc2Cl)s1	50.1µM*!	29.4%[57 µM]	3.9%	31.6µM*	39.8µM*
CC1=NN(c2nc(N)nc(/C(C#N)=C/c3ccc([N+](=O)[O-])o3)n2)C(C)(C)C1	.	2.6%	8.5%	?	.
CSc1n[nH]c(NC(C)=O)n1	?	-9.7%	3.8%	11.2µM*	21.1%[59 µM]
COc1ccc(Cl)cc1NC(=O)CC1CCCC1	22.0%	30.3%	-8.2%	3.4%	26.7%
O=C(c1ccc(Cl)cc1[N+](=O)[O-])N(Cc1ccccc1)Cc1ccccc1	?	.	.	.	79.4µM*
COCCNCCCCOc1ccc(C)cc1[N+](=O)[O-]	56.2µM*	-20.8%	4.3%	2.82µM*	?
COc1ccc(O)c(/C=N/Nc2nc3ccccc3[nH]2)c1	-33.6%	48.0%	-2.0%	-2.1%	?
O=C(NCc1ccc(Cl)cc1Cl)C(=O)N1CCCCC1	9.4%	21.9%	-7.3%	-12.8%	9.5%[59 µM]
Cc1[nH]c(=O)cc2ccccc12	-29.1%	54.1%	-1.5%	4.5%	25.1µM*
COC(=O)C1=CO[C@@H](OC2OC(CO)C(O)C(O)C2O)[C@@H]2C(CO)=CC[C@H]12 (stereo partly specified)	2.0%	22.9%	-1.1%	-16.1%	11.8%
C(=N\Nc1nc(-c2ccccc2)cs1)/c1cccs1	?	-23.6%	2.9%	-34.2%	14.1µM*
CCN(Cc1nc(-c2ccc(OC)c(OC)c2)no1)S(=O)(=O)c1ccc(OC)cc1	3.0%	30.0%	-0.1%	-11.0%	0.2%[59 µM]
C=CCOc1ccc(CNn2c(C)n[nH]c2=S)cc1OC	-0.3%	48.7%	4.9%	20µM*	.
c1ccc(-c2nc3c(ccc4ccccc43)[nH]2)nc1	-3.5%	18.7%	-1.2%	?	25.1%[59 µM]
CC1=C(C(=O)Nc2ccccc2C)C(c2ccc[nH]2)n2ncnc2N1 (stereo unspecified)	50.1µM*	-2.4%[57 µM]	?	56.2µM*	-3.8%[59 µM]
COc1cc(-c2nc(S(=O)(=O)c3ccc(C)cc3)c(N(C)C)o2)cc(OC)c1OC	?	-17.0%	0.8%	?	3.55µM*
